Records with an inconclusive call do not appear. Values without a mark were called inactive. Active and inactive are the calls of the source. Calls come from the whole dose curve.
% is set by controls: 0 for no effect and ±100 for the full control effect; potency is the fitted concentration of half-maximal effect.

The test in a line: qHTS assay to identify small molecule agonists of the hypoxia (HIF-1) signaling pathway - cell viability counter screen (AID 1224844). Note: nearly all actives have a fitted effect of over 50% in size. The conditions noted are these: HRE-bla ME-180 viability, CellTiter-Glo luminescence, 17 h; series mostly up to 76.8 µM; activity change, negative = cytotoxicity: at the top concentration. The source says:
National Center for Advancing Translational Sciences [NCATS]
NIH Chemical Genomics Center [NCGC]
U.S. Environmental Protection Agency [EPA]
National Institutes of Environmental Health Sciences [NIEHS]
National Toxicology Program [NTP]
U.S. Food and Drug Administration [FDA]
Hypoxia-inducible factor-1 (HIF-1) is the major hypoxia-regulated transcription factor that controls cellular responses to low oxygen concentration. HIF-1 is composed of two subunits: hypoxia responsive HIF-1-alpha and constitutively expressed HIF-1-beta, which is also known as aryl hydrocarbon receptor nuclear translocator. During hypoxic conditions, HIF-1-alpha heterodimerizes with HIF-1-beta and translocates into the nucleus where the HIF-1 complex binds to the hypoxia-response element (HRE) and activates expression of target genes such as VEGF (vascular endothelial growth factor). The HIF-1 pathway is essential to normal growth and development, and is involved in the pathophysiology of cancer, inflammation, and ischemia.
Using a beta-lactamase reporter-gene under control of the hypoxia response element, a cell-based assay [CellSensor(TM) HRE-bla ME-180 from Life Technologies, Carlsbad, CA] was used to measure hypoxia-induced signaling. Tox21 10K library compounds were measured for their ability to induce the reporter gene activity. The cytotoxicity of the Tox21 compound library against HRE-bla ME-180 cell line was tested in parallel by measuring cell viability using CellTiter-Glo assay (Promega, Madison, WI) in the same assay wells.
Tox21 Assay Protocol Summary:
HRE-bla ME-180 cells were dispensed at 2,000 cells per well in 6 uL of assay medium containing 0.5% dialyzed FBS into black wall/clear-bottom 1536-well plates using a Multidrop Combi (Thermo Scientific, Waltham, MA) dispenser. After the assay plates were incubated at 37C and 5% CO2 for 5 hrs, 23 nL of compounds dissolved in DMSO, positive controls or DMSO only was transferred to each well of the assay plate using a Pintool station (Kalypsys, San Diego, CA). The assay plates were incubated at 37C and 5% CO2 for 17 hrs. One uL of LiveBLAzerTM B/G FRET substrate (CCF4-AM) (Life Technologies) was added to each well using a Flying Reagent Dispenser (FRD, Aurora Discovery, San Diego, CA). After 2 hr incubation at room temperature, fluorescence intensity (405 nm excitation, 460 nm and 530 nm emissions) was measured using an Envision plate reader (PerkinElmer, Shelton, CT). For cytotoxicity, 4 ul/well of CellTiter-Glo reagent was added into the assay plates using an FRD. After 30 min incubation at room temperature, the luminescence intensity was measured using a ViewLux plate reader (PerkinElmer).
With `CC(C)Nc1cccnc1N1CCN(C(=O)c2cc3cc(NS(C)(=O)=O)ccc3[nH]2)CC1`, the “activity change, negative = cytotoxicity” value was -18.7% [at 35.3 µM]. The same measure, in the same setting: as for `CC(=O)OCC(=O)NCCCOc1cccc(CN2CCCCC2)c1`, the figure is 9.41% [at 35.3 µM]. Turning to `CC(C)c1nc(CN(C)C(=O)N[C@H](C(=O)N[C@@H](Cc2ccccc2)C[C@H](O)[C@H](Cc2ccccc2)NC(=O)OCc2cncs2)C(C)C)cs1`, the Potency was 9.52 µM (active). `O=Cc1c2ccccc2c(Cl)c2ccccc12`: the “activity change, negative = cytotoxicity” value was -20.5% [at 35.3 µM]. On the same count and under the same terms, under `C=CC(C)(CCC=C(C)C)OC(=O)CC(C)C` (stereo not given) stands -2.11%. On to `CC(C)C[C@H](NC(=O)[C@H](CCc1ccccc1)NC(=O)CN1CCOCC1)C(=O)N[C@@H](Cc1ccccc1)C(=O)N[C@@H](CC(C)C)C(=O)[C@@]1(C)CO1`, for which the Potency is 0.213 µM (active). On to `CC(C)=CC(=O)C=C(C)C`, for which the “activity change, negative = cytotoxicity” value is -1.09%.

For the compound `Oc1c(I)cc(I)c2cccnc12`, the “activity change, negative = cytotoxicity” value is 3.26% [at 35.3 µM]. `Cc1cc(O)c(C)c(C)c1O`: the “activity change, negative = cytotoxicity” value was 8.4% [at 35.3 µM]. With `C/C=C/C=C/C=O`, the Potency is 48.6 µM (active). In the case of `NNC(=O)CP(=O)(c1ccccc1)c1ccccc1`, the “activity change, negative = cytotoxicity” value is -1.44% [at 35.3 µM].

For `CCC=CC#N`, the “activity change, negative = cytotoxicity” value is -4.89%. With `C[C@@H]1CC(=O)NN=C1c1ccc(NN=C(C#N)C#N)cc1`, the Potency entry is “inactive”. `C[C@@H](O[C@H]1OCCN(Cc2n[nH]c(=O)[nH]2)[C@H]1c1ccc(F)cc1)c1cc(C(F)(F)F)cc(C(F)(F)F)c1`: the Potency was 21.3 µM (active). `CCCCN1CCCC1C(=O)Nc1c(C)cc(C)cc1C` (stereo not given): the “activity change, negative = cytotoxicity” value is 2.31% [at 35.3 µM]. The same measure, in the same setting: under `Nc1nnc(-c2ccc([N+](=O)[O-])o2)o1` stands 13.1%; under `CCCCCCCCN`, 0.209%. Still for that read-out and setting: as for `Nc1cccc2c1CN(C1CCC(=O)NC1=O)C2=O` (stereo not given), the figure is 2.2% [at 35.3 µM]. Same read-out and setting: as for `Cc1ccc(OC(=O)c2ccccc2O)cc1`, the figure is 8.68%; as for `CCC(OCCCOC)OC(C)=O` (stereo not given), 5.39%. In the case of `C/C=C(/C(=C/C)c1ccc(O)cc1)c1ccc(O)cc1`, the “activity change, negative = cytotoxicity” value is -12.8% [at 35.3 µM]. With `C[C@@H](CN(C)C)CN1c2ccccc2Sc2ccccc21`, the Potency is 19 µM (active).

`CCOC(=O)/C=C/C(=O)OCC`: the “activity change, negative = cytotoxicity” value is 8.58%. Still for that read-out and setting: under `CCC(=O)OC` stands 3.9%.

`C(=C\c1ccccc1)/c1ccccc1`: the “activity change, negative = cytotoxicity” value is -25.4%. The same measure, in the same setting: as for `CC(=O)Nc1cc(S(=O)(=O)O)cc2cc(S(=O)(=O)O)c(N=Nc3ccccc3)c(O)c12`, the figure is -3.58%. On the same count and under the same terms, as for `CCC1CO1` (stereo not given), the figure is 0.358%; as for `Cc1ccc(CO)cc1`, -21.3%; as for `C=C(C)CCCC(C)CCO` (stereo not given), -1.04%.

As to `CC1CC(OC(=O)C(O)c2ccccc2)CC(C)(C)N1C` (stereo not given), the “activity change, negative = cytotoxicity” value was 0.291% [at 35.3 µM]. In the case of `CS(=O)(=O)c1ccc(-c2cn3ccccc3n2)cc1`, the Potency was 23.9 µM (active). Turning to `FC(F)(F)c1ccccc1Cl`, the “activity change, negative = cytotoxicity” value is 0.951%.

For `CCC1NC(=O)c2cc(S(N)(=O)=O)c(Cl)cc2N1` (stereo not given), the “activity change, negative = cytotoxicity” value is -0.0588% [at 35.3 µM].

Regarding `CC1(CN2CCC(n3c(=O)[nH]c4ccccc43)CC2)OCc2ccccc2-n2cccc21` (stereo not given), the Potency was 23.9 µM (active). `CN(C)CCC=C1c2ccccc2C=Cc2ccccc21`: the “activity change, negative = cytotoxicity” value is -28.1% [at 35.3 µM]. For the compound `Cc1ccco1`, the “activity change, negative = cytotoxicity” value is -2.42%. `CCCCCCCCC(CCCCCC)C(=O)O` (stereo not given): the Potency is 43.6 µM (active).

Take `CCCCCC[C@@H](O)C/C=C\CCCCCCCC(=O)O`: the “activity change, negative = cytotoxicity” value is -1.99%.

As to `CC(=O)Oc1ccc([N+](=O)[O-])cc1CCl`, the Potency was 49 µM (active). Turning to `Cc1cc(C)c(N)cc1C`, the “activity change, negative = cytotoxicity” value was -6.27%.

These data come from PubChem BioAssay (Tox21).
